The test system of test [1] is Wnt5a (protein binding on small-molecule microarray). Kind of test: small molecules binding Wnt5a protein – biophysical, small-molecule microarray, 635/667 nm fluorescence, primary screen (AID 1142).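 Further: fluorescence read at 667 nm with signal to noise per printed feature.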 The conditions noted are these: 635 nm fluorescence, higher = more signal.
Test [2] in a line: ATP-based viability of Huh7 replicon cells – cell-based, CellTiter-Glo luminescence, basal, 48 h, cytotoxicity control for HCV replication inhibitor project, primary screen (AID 1143).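 Further: Huh7 hepatoma cells carrying a hepatitis C replication reporter with no stimulus; test concentration not given here.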 The conditions noted are these: higher = more signal, called active from +8 up or from −8 down.
Test [3] in a line: Pseudomonas biofilm growth suppression – PAO1 strain, BacTiter-Glo luminescence, LB-PBS, primary screen (AID 1144). As to conditions: P. aeruginosa PAO1 biofilm, 12 h, higher = more signal.
Test [4] can be described thus: basal CRE-LacZ reporter activity in PC12 – cell-based, unstimulated, primary screen (AID 1145). The conditions noted are these: no forskolin, luminescence, 4.5 h, higher = more signal, called active from +8 up or from −8 down.
The nature of test [5]: forskolin-driven CRE-LacZ activity in PC12 – cell-based, CRE-LacZ reporter, forskolin-stimulated, primary screen (AID 1146).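 Further: PC12 cells with 6xCRE LacZ reporter stimulated by forskolin 10 µM; beta-galactosidase reporter signal reflecting CREB driven transcription.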 The conditions noted are these: luminescence, 4.5 h, higher = more signal, called active from +8 up or from −8 down.
Test [6] has as its target Streptavidin (Streptomyces avidinii) (UniProt P22629). Description: compounds binding control protein streptavidin – biophysical, small-molecule microarray, 635/667 nm fluorescence, artefact control for SMM compound annotation, primary screen (AID 1147).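 Further: signal reflects streptavidin binding to arrayed compounds as a control protein.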 The conditions noted are these: higher = more signal.
Test [7] can be described thus: probe aInhba binding on compound microarray – biochemical, small-molecule microarray, 635/667 nm fluorescence, primary screen (AID 1148).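 Further: score merges 667nm spot fluorescence with signal-to-noise for antibody binding to printed compounds.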 The conditions noted are these: higher = more signal.
Test [8] deals with Torsin-1A (Homo sapiens) (UniProt O14656). Kind of test: TOR1A wild-type binding on microarray – cell lysate, small-molecule microarray, lysate, 635/667 nm, primary screen (AID 1149). As to conditions: COS7 hTOR1A-WT lysate, 635 nm fluorescence, higher = more signal.
Chain of Torsin-1A (Homo sapiens) (O14656 whole entry, looked up): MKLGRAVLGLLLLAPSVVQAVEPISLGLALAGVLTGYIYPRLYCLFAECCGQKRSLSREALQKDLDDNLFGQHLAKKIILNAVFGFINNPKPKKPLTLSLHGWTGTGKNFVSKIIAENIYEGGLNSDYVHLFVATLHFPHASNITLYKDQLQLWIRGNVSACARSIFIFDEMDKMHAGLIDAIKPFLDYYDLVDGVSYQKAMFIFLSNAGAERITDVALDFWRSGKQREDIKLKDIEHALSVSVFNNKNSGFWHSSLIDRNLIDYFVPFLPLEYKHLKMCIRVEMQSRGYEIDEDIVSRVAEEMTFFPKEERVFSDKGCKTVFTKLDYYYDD
For test [9] the target is unchanged. Kind of test: torsin A mutant lysate binding on microarrays – cell lysate, small-molecule microarray, COS7 lysate, 635/667 nm fluorescence, primary screen (AID 1150).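 Further: score pools 667 nm emission and signal to noise measuring lysate protein binding.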 As to conditions: COS7 hTOR1A mutant lysate, 635 nm fluorescence, higher = more signal.
Test [10] deals with Sonic hedgehog protein (Shh). Kind of test: Sonic hedgehog microarray binding compounds – biochemical, small-molecule microarray, 635/667 nm fluorescence, primary screen (AID 1151).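 Further: Shh protein binding to compounds spotted on small-molecule microarray slides; score combines spot fluorescence intensity with signal-to-noise across triplicate slides.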 As to conditions: 635 nm fluorescence, higher = more signal.

Molecules are shown by their SMILES. The source made the active and inactive calls. Unless noted, how the calls were made is not given here.

Chain of Streptavidin (Streptomyces avidinii) (P22629 whole entry, looked up): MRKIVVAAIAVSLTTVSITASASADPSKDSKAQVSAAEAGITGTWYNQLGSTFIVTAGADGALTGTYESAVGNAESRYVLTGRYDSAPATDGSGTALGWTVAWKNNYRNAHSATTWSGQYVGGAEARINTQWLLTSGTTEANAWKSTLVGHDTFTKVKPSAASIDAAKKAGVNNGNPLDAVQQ

Turning to `COc1ccc([Si](C)(C)[C@H]2[C@H](CC(=O)N3Cc4ccccc4C[C@H]3CO)O[C@@]3(C(=O)N(Cc4ccc(N5C(=O)c6cccc7cccc5c67)cc4)c4ccccc43)[C@@H]2C)cc1`, the composite z-score in test [1] was -0.108; in test [6] it was 0.294; in [7], 0.0102; in the test with Torsin-1A (Homo sapiens) [8], -0.0784; in the test with Torsin-1A (Homo sapiens) [9], 0.837; in [10], 1.66. The z-score in [2] is -4.09 (inactive); in [3], -0.67 (inactive); in test [4] it was 1.04 (inactive); in test [5], -1.35 (inactive).
Turning to `O=C1O[C@H](c2ccccc2)[C@H](c2ccccc2)N2[C@H]1[C@@H](C(=O)Nc1nc3ccccc3s1)[C@]1(C(=O)Nc3ccc(C#CC4=CCCCC4)cc31)[C@H]2c1ccc(O)cc1`, the composite z-score is 0.357 in test [1]; 1.24 in [6]; -0.103 in test [7]; -0.253 with Torsin-1A (Homo sapiens) [8]; 0.335 in the test with Torsin-1A (Homo sapiens) [9]; 1 in [10]. For the same molecule, the z-score in test [2] is -4.09 (inactive); in test [3] it was -0.922 (inactive); in test [4] it was -0.671 (inactive); in test [5] it was 0.0225 (inactive).
Regarding `CCCCC(=C=CC[C@H](O)c1ccc(OCCO)cc1)C[C@H](O)c1cc(Cl)cc(Cl)c1O`, the composite z-score in test [1] is -0.223; in [6], 0.315; in test [7], -0.15; in the test with Torsin-1A (Homo sapiens) [8] it was 0.296; with Torsin-1A (Homo sapiens) [9], 0.51; in [10], 0.646. Moreover, the z-score in test [2] was -0.849 (inactive); in test [3] it was -0.145 (inactive); in test [4] it was 7.85 (inactive); in test [5], -0.218 (inactive).
In the case of `CN1C(=O)[C@@]2(Cc3ccccc3)N=C(c3ccc(OCCCO)cc3)O[C@H]2c2ccccc21`, the composite z-score is 0.634 in test [1]; 0.0831 in test [6]; 0.382 in [7]; 0.266 with Torsin-1A (Homo sapiens) [8]; -0.0779 with Torsin-1A (Homo sapiens) [9]; 1.45 in test [10]. Also, the z-score in test [2] was -4.44 (inactive); in [3], -0.458 (inactive); in test [4] it was 1.04 (inactive); in [5], -1.67 (inactive).
Turning to `CC1CC/C=C\[C@H]2OC34C=CCN(C(C)(C)C)C(=O)[C@H]3N(C(CO)C(C)C)C(=O)[C@@H]4C2C(=O)O1` (stereo not given in full), the composite z-score in test [1] was 0.0295; in [6] it was -0.324; in test [7], -0.128; with Torsin-1A (Homo sapiens) [8], 0.0733; in the test with Torsin-1A (Homo sapiens) [9], 0.931; in test [10], 0.774. For the same molecule, the z-score in [2] is 0.0336 (inactive); in test [3] it was 1.4 (inactive); in [4] it was -0.354 (inactive); in test [5], 0.46 (inactive).
Take `CCOC(=O)C1=CCN(S(=O)(=O)c2ccc(C)cc2)C1c1ccccc1` (stereo not given): the composite z-score in test [1] stood at 0.0881; in test [6], 0.388; in [7] it was 0.141; with Torsin-1A (Homo sapiens) [8], 0.355; with Torsin-1A (Homo sapiens) [9], 0.302; in test [10] it was 0.598. Also, the z-score in [2] is -3.3 (inactive); in test [3], 0.498 (inactive); in test [4], -0.284 (inactive); in [5], -1.12 (inactive).
`O=C(CS)NCCCCCNC(=O)[C@@H]1C[C@@H]2C(=O)N[C@@H](Cc3ccccc3)C(=O)N2[C@@H]1c1cccc(OCCO)c1`: the composite z-score in [1] was 0.409; in test [6], -0.0307; in test [7], -0.787; with Torsin-1A (Homo sapiens) [8], 0.7; in the test with Torsin-1A (Homo sapiens) [9], 1.31; in test [10] it was 1.49. In addition, the z-score in test [2] was -0.497 (inactive); in test [3], -0.042 (inactive); in [4] it was 0.7 (inactive); in test [5], 0.432 (inactive).
Take `Cc1ccc(F)cc1S(=O)(=O)N[C@@H]1CCN(Cc2cccc3[nH]ccc23)C1`: the composite z-score in test [1] was 0.148; in test [6], -0.0164; in test [7] it was 0.143; with Torsin-1A (Homo sapiens) [8], 0.495; with Torsin-1A (Homo sapiens) [9], 0.913; in test [10] it was 0.969. The z-score in [2] was -2.35 (inactive); in [3], -0.0885 (inactive); in [4], 1.13 (inactive); in test [5] it was -0.714 (inactive).
Regarding `C=CCC(OC(C)=O)[C@@H]1[C@@H](N(Cc2ccc(-c3cccc(C(F)(F)F)c3)o2)C(=O)Cc2ccc(OC)cc2)c2cc(OCCCO)ccc2N1C(=O)Cc1ccc2ccccc2c1` (stereo not given in full), the composite z-score in test [1] was -0.19; in [6], -0.679; in test [7], -0.238; with Torsin-1A (Homo sapiens) [8] it was -1.96; with Torsin-1A (Homo sapiens) [9], -1.85; in test [10], 0.0678. Further, the z-score in test [2] is -1.58 (inactive); in test [3] it was -0.787 (inactive); in test [4] it was 0.134 (inactive); in test [5], 0.376 (inactive).
Consider `O=C(N1CCOCC1)[C@@]1(CCS(=O)(=O)c2ccccc2)N=C(c2ccc(OCCCO)cc2)O[C@H]1c1ccccc1`, for which the composite z-score in test [1] is 0.465; in test [6], 2.39; in [7] it was 0.3; in the test with Torsin-1A (Homo sapiens) [8], 0.411; in the test with Torsin-1A (Homo sapiens) [9], 0.767; in [10] it was -0.514. For the same molecule, the z-score was -1.48 (inactive) in [2], 0.201 (inactive) in [3], 0.0127 (inactive) in [4] and -0.0526 (inactive) in test [5].
As for `O=c1cccc(-c2ccco2)o1`, the composite z-score came out at 0.302 in test [1]; 0.721 in test [6]; 0.0091 in [7]; 0.444 with Torsin-1A (Homo sapiens) [8]; 0.066 in the test with Torsin-1A (Homo sapiens) [9]; 2.07 in test [10]. For the same molecule, the z-score in test [2] is -0.768 (inactive); in test [3], 0.329 (inactive); in test [4], -0.518 (inactive); in [5] it was 0.57 (inactive).
For `COCCOC(=O)N1C(=O)[C@@]2(c3cc(C#CCNC(N)=O)ccc31)[C@H](c1ccc(O)cc1)N1[C@H](c3ccccc3)[C@H](c3ccccc3)OC(=O)[C@H]1[C@@H]2C(N)=O`, the composite z-score was -0.503 in test [1]; -1.53 in test [6]; -0.331 in test [7]; -0.57 with Torsin-1A (Homo sapiens) [8]; -0.934 with Torsin-1A (Homo sapiens) [9]; -1.56 in test [10]. The z-score in test [2] was -0.522 (inactive); in test [3], 0.175 (inactive); in [4], 0.224 (inactive); in [5] it was 0.645 (inactive).
Turning to `C=C(/C(=C/C[C@@H](OC(=O)c1ccncc1)c1cccc(OCCO)c1)c1cnc2ccccc2c1)C(C)C`, the composite z-score in test [1] was 0.782; in test [6], 1.62; in test [7], 0.0422; with Torsin-1A (Homo sapiens) [8], 0.199; with Torsin-1A (Homo sapiens) [9] it was 0.128; in test [10], 2. Moreover, the z-score in test [2] was -2.31 (inactive); in test [3], -0.454 (inactive); in test [4] it was 1.69 (inactive); in test [5], 0.628 (inactive).
For the molecule `C=C(CCCC)C(=O)CC[C@H](OC(=O)c1ccccc1-c1ccccc1C(=O)O)c1ccccc1OCCO`, the composite z-score in [1] was -0.131; in test [6], -0.759; in test [7] it was -0.179; in the test with Torsin-1A (Homo sapiens) [8] it was 1.03; with Torsin-1A (Homo sapiens) [9], 0.221; in test [10], 2.07. Further, the z-score in test [2] was -0.397 (inactive); in [3] it was -0.447 (inactive); in test [4] it was 5.04 (inactive); in test [5] it was 5.73 (inactive).
On to `COCCOC(=O)N1C(=O)[C@@]2(c3ccccc31)[C@H](c1ccccc1OCCO)N1[C@H](c3ccccc3)[C@H](c3ccccc3)OC(=O)[C@H]1[C@@H]2C(=O)N1CCCCCCC1`, for which the composite z-score was 1.82 in [1]; 3.64 in [6]; 2.24 in test [7]; 2.69 with Torsin-1A (Homo sapiens) [8]; 2.39 with Torsin-1A (Homo sapiens) [9]; 1.77 in test [10]. Also, the z-score is -3.1 (inactive) in test [2], -0.41 (inactive) in [3], -0.744 (inactive) in test [4] and 4.93 (inactive) in test [5].

These data come from PubChem BioAssay.
